TWEAK Fn14 block: TWEAK-Fn14 signaling inhibition | TWEAK-stimulated Fn14 reporter cells, luciferase luminescence, 8 h | actives 2% (n = 360,000) | inhibition, % at 10 µM; in the data active = inhibition above about 50%
KKLEB tox: reduces viability of KKLEB cystic fibrosis airway cells; KKLEB CF airway cells viability, ATPlite luminescence, overnight; active compounds read low; cells stimulated with P. aeruginosa culture filtrate; activity change (cytotoxicity), % at 5 µM; actives 0.36% (n = 360,000);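 active = corrected activity change at or below -50% at 5 µM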
Peg3 prom inh: reduces Peg3 promoter-driven luciferase expression in HeLa; inhibition, % at 20 µM; AID 588405; HeLa PEG-Prom luciferase reporter, luminescence, overnight; actives 1.7% (n = 360,000);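 active = inhibition of at least 50% at 20 µM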
CF NFkB block: inhibitors of cystic fibrosis induced NF-kB; actives 0.86% (n = 360,000); AID 588850; inhibition, % at 5 µM; KKLEB NF-kB-GFP reporter, PAF-induced, GFP fluorescence overnight;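 active = at least 50% inhibition at 5 µM, scaled per plate between neutral and stimulator controls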;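 note: PAF is a Pseudomonas aeruginosa culture filtrate used as stimulus; plate controls were PAF-stimulated DMSO wells for no effect and unstimulated DMSO wells for full effect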
TROY signal inh: inhibitors of TROY-dependent NF-kB signaling. inhibition, % at 10 µM. actives 0.98% (n = 360,000). Q293 LMP1-TROYcd NF-kB luciferase reporter, 4 h;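 active = compounds whose plate-normalised and pattern-corrected inhibition of the luciferase reporter signal at the single screening dose is 50% or more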
HIF-2a inh: HIF-2a inhibition. 786-0 RCC cells HIF-2a reporter, luciferase luminescence, overnight. inhibition, % at 18.8 µM. actives 0.72% (n = 360,000). AID 624352;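 active = inhibition of the luminescence signal of 40% or more relative to plate controls, in a single-dose primary screen at 18.75 µM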
An asterisk follows results filed as active; . = no result shown. Compounds with a hit are over-represented: about 4% of the library has one in this group of screens.

SMILES	TWEAK Fn14 block	KKLEB tox	Peg3 prom inh	CF NFkB block	TROY signal inh	HIF-2a inh
CN(C(=O)CN1C(=O)C2C3CC(C(Br)C3Br)C2C1=O)C1CCCCC1 (configuration not stated)	-0.1	1.6	1.3	6.9	-8.8	7.1
CCOc1cc(/C=C2\C(=O)ON=C2C)ccc1OCc1ccccc1	60.6*	2.3	89.5*	-16.4	-16.7	67.0*
c1ccc(-c2ccc3ncccc3n2)cc1	-8.8	-8.2	-261.8	4.5	52.7*	-232.5
COc1ccc(/C=C2/SC(=S)N(c3ccc(S(=O)(=O)Nc4nccs4)cc3)C2=O)cc1	39.0	-17.8	11.0	21.9	54.3*	13.6
COc1cc(/C=C2\SC(N)=NC2=O)ccc1O	99.7*	-15.7	15.6	73.4*	39.1	30.8
CC(C)(C)c1cc(N2CCOCC2)n2ncc(-c3ccccc3)c2n1	5.2	-6.6	10.2	25.9	18.0	4.4
COc1ccc(Cl)cc1CN1C(=O)C(Cc2ccccc2)ON=C1C (configuration not stated)	-19.2	5.4	16.6	-28.5	2.7	0.1
Cc1ccc(NN2C(=O)C=C(c3ccc(Cl)cc3)C2=O)cc1	-27.1	-10.7	105.5*	37.2	-36.7	4.1
O=C(Oc1cccc(C(=S)N2CCOCC2)c1)c1ccccc1	82.1*	-8.7	-9.4	-0.9	6.2	7.7
CN(C)C(CNc1ccc(C(F)(F)F)cc1[N+](=O)[O-])c1ccccc1 (configuration not stated)	-26.6	7.2	-1.6	3.7	3.8	-3.8
CCCCc1ccc(NC(=O)CSc2nc(=O)n(CCN(CC)CC)c3c2CCCC3)cc1	-7.5	-17.1	48.9	33.9	54.2*	4.8
COc1ccc(C(=O)COC(=O)c2cccc(-n3cnnn3)c2)c(OC)c1	-8.6	8.3	-396.4	-24.8	-29.1	-210.2
COc1ccc(-c2nsc3c(N4CCCCC4)ncnc23)cc1	101.5*	-62.0*	48.9	-26.4	80.2*	59.8*
COc1ccc(C(C)(C)NC(=O)C2CCC(=O)N(CCCN3CCCC3=O)C2)cc1 (configuration not stated)	0.8	4.2	0.4	10.1	-11.5	-21.5
CCn1c(CNc2nc3ccccc3n2C(C)C)nc2ccccc21	99.1*	-9.4	8.8	4.6	6.7	15.3
O=C1CC(c2ccccc2)CC(O)=C1C=NCc1ccncc1 (configuration not stated)	11.1	-4.3	5.9	13.1	-3.1	17.1
Cc1ccc(NC2=CC(=O)CC(C)(C)C2)cc1C	-12.4	-6.1	-1.1	20.6	-26.4	-2.0
CC(=O)SCC(=O)N=c1sc2cc(F)ccc2n1C	14.4	-10.0	-10.6	20.8	-11.6	13.1
O=C(Nc1cc(Cl)cc(Cl)c1)c1ccc(Cn2c(=O)[nH]c3ccsc3c2=O)cc1	-43.5	-50.2*	30.4	54.5*	-4.9	0.3
COc1ccc(N2CCc3c(C)nc4c(OC)cc(OC)cc4c32)c(OC)c1	-44.9	2.2	14.2	-5.8	7.3	16.1
N=c1n(CC(=O)O)c2ccccc2n1Cc1ccccc1Cl	-2.9	3.2	16.3	-6.1	4.5	5.9
Cc1ccc2cc3c(N)c(C(=O)Nc4c(C)[nH]c(=O)[nH]c4=O)sc3nc2c1	10.9	14.9	14.3	-4.4	-9.4	7.1
C=CCN1C(=O)/C(=C\c2cc(Br)c(OCc3ccccn3)c(OC)c2)SC1=S	6.1	-38.8	3.2	50.4*	-7.6	13.9
Cc1ncoc1C(=O)Nc1ccc2c(c1)OCCO2	73.3*	-5.1	-70.3	3.6	41.5	-31.8
O=C(NC12CC3CC(CC(C3)C1)C2)c1c(Cl)cccc1Cl	-15.2	4.2	8.5	-6.8	6.5	16.3
SMILES	TWEAK Fn14 block	KKLEB tox	Peg3 prom inh	CF NFkB block	TROY signal inh	HIF-2a inh
CCC(=O)Nc1cc2nn(-c3ccc(C)cc3)nc2cc1C	93.3*	-31.6	61.8*	-5.8	90.0*	-39.7
O=C(CSc1nc2ccccc2n1CCc1ccccc1)c1ccc(O)c(O)c1	21.1	-7.1	-14.8	-7.6	8.0	-18.3
COc1ccc(-n2nc(C(=O)N3CCC(N4CCCCC4)CC3)c3c4ccccc4n(C)c3c2=O)cc1	-26.0	-11.5	1.1	-15.4	3.8	7.7
Cc1cccc(N(CC(=O)NCC2CCCO2)C(=O)CNS(=O)(=O)c2ccc(Cl)cc2)c1 (configuration not stated)	12.4	7.1	16.6	-8.5	-4.2	9.2
Cc1ccc(-c2cc(-c3ccccc3)nc(Cl)n2)cc1	10.9	-2.6	-45.3	-6.7	-34.6	-96.3
CCN(CC)C(=O)[C@H]1CC(CC(=O)NC(C)(C)C)C(=O)N2CCc3c([nH]c4ccccc34)[C@]12C (some centres not stated)	10.0	16.0	-12.6	-16.7	2.0	9.3
CC(=O)NC(Nc1c(C)n(C)n(-c2ccccc2)c1=O)C(Cl)(Cl)Cl (configuration not stated)	-0.8	0.3	13.2	0.0	62.9*	13.0
CCCCNC(=O)C1(C)CCCCN1Cc1ccc2ccccc2c1 (configuration not stated)	-10.6	6.9	16.1	-11.8	10.0	14.9
O=C(Nc1ccc(NC(=O)C2CC2)nc1)c1ccccn1	61.5*	8.4	-33.7	1.7	13.5	-22.8
CCOC(=O)/C=C(\C)Sc1cc(=O)oc2ccccc12	56.8*	-34.3	13.3	36.8	2.4	2.8
COc1ccc(CNc2ccc3c(c2)nc(C)n3C)cc1	38.8	-2.6	-147.6	-3.6	59.7*	-113.1
O=c1c2ccccc2nc(/C=C/c2ccc(O)cc2)n1CCc1ccccc1	66.1*	-3.9	45.8	9.7	6.2	-71.9
NC(c1csc(Nc2cc(Oc3ccccc3)ncn2)n1)C1CCCCC1 (configuration not stated)	-12.6	6.8	99.2*	20.9	26.7	5.5
CC(C)c1ccc(NC2=CC(=O)CC(C)(C)C2)cc1	-19.1	1.8	-45.3	2.0	-18.8	-72.7
Cc1ccc(C(=O)c2c(C)oc3c2C(=O)C(=O)c2ccccc2-3)cc1	54.3*	-15.8	101.2*	77.6*	28.8	28.7
CCc1ccc(OCC(=O)Nc2ccc(S(=O)(=O)N3CCOCC3)cc2)cc1	0.5	-1.6	-5.1	19.6	-15.8	14.1
C=CCOC(=O)C1=C(C)N=c2s/c(=C3\C(=O)N(CC(=O)O)c4ccccc43)c(=O)n2C1c1ccc(OC)cc1 (configuration not stated)	58.5*	0.2	35.6	23.7	-4.1	12.7
C=CCc1cc(C=Nc2ccc(N3CCOCC3)cc2)cc(OCC)c1O	-0.3	1.3	6.5	9.7	13.9	13.7
O=C(O)/C=C/C(=O)Nc1ccccc1C(=O)OCC(=O)c1ccc2c(c1)OCCO2	31.4	-2.8	-84.9	0.7	52.8*	-80.3
Cc1nn(-c2ccccc2)c(C)c1NC(=O)COc1ccc2ccccc2c1	45.4	-3.6	34.0	3.0	54.7*	17.2
CCN1CCN(c2ccc(Nc3ccnc4ccccc34)cc2)CC1	5.9	-18.5	61.1*	35.0	12.5	20.3
O=C(COC(=O)COc1ccc(Cl)cc1Cl)NC1CCS(=O)(=O)C1 (configuration not stated)	17.2	-5.8	8.6	5.6	1.0	10.1
